Source: PubChem BioAssay AID1159580 (chemical genetic matrix, 2015)
Where “and” joins values, the source holds several entries; their conditions need not be identical. Equal values may be shown once. Out of some 5,500 compounds screened, about 2,000 (36%) were called active. Inconclusive results (about 18%) are left out. Rule as the data show it: active = normalized growth mostly below about 0.91 (no sharp cut-off); inconclusive = no clear call, values can overlap the other calls; inactive = mostly above about 0.92. Some of the results follow.

Test: chemical genetic growth profiling, strain panel (AID 1159580);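 also: tested at 20 µM; growth read once vehicle control cultures reached saturation at 30 °C; 1 = growth at the plate median or of vehicle wells; lower values mean less growth of the strain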
Conditions: S. cerevisiae deletion strains, growth OD

Measured: normalized growth

NC1=NCCN1CC(=O)O
inactive: locus YAL013W, strain DEP1, active compounds read low 0.99 | locus YAL021C, strain ccr4, active compounds read low 1.02 | locus YAL026C, strain drs2, active compounds read low 1.02 | locus YAL030W, strain snc1, active compounds read low 1.03 | locus YBL061C, strain skt5, active compounds read low 1.01 | locus YBR009C, strain hhf1, active compounds read low 1 | locus YBR021W, strain FUR4, active compounds read low 1 | locus YBR023C, strain chs3, active compounds read low 1.01 | locus YBR171W, strain sec66, active compounds read low 1.01 | locus YBR229C, strain ROT2, active compounds read low 0.96 | locus YBR231C, strain swc5, active compounds read low 1.01 | locus YBR279W, strain paf1, active compounds read low 1.01 | locus YCL011C, strain gbp2, active compounds read low 1.04 | locus YCL016C, strain dcc1, active compounds read low 1.01 | locus YCL029C, strain bik1, active compounds read low 0.997 | locus YCL069W, strain vba3, active compounds read low 1.01 | locus YCR088W, strain abp1, active compounds read low 1.02 | locus YDL005C, strain med2, active compounds read low 1.01 | locus YDL035C, strain GPR1, active compounds read low 0.989 | locus YDL040C, strain nat1, active compounds read low 1.01 | locus YDL074C, strain BRE1, active compounds read low 0.924 | locus YDL101C, strain DUN1, active compounds read low 0.961 | locus YDL134C, strain PPH21, active compounds read low 1.01 | locus YDL185W, strain tfp1, active compounds read low 0.986 | locus YDL192W, strain arf1, active compounds read low 0.992 | locus YDR001C, strain nth1, active compounds read low 1.01 | locus YDR069C, strain doa4, active compounds read low 1.02 | locus YDR101C, strain arx1, active compounds read low 0.996 | locus YDR137W, strain rgp1, active compounds read low 1.04 | locus YDR150W, strain NUM1, active compounds read low 0.986 | locus YDR159W, strain sac3, active compounds read low 0.958 | locus YDR162C, strain NBP2, active compounds read low 0.99 | locus YDR195W, strain ref2 1.02 | locus YDR297W, strain sur2, active compounds read low 1 | locus YDR318W, strain mcm21, active compounds read low 0.995 | locus YDR334W, strain swr1, active compounds read low 1.01 | locus YDR335W, strain msn5, active compounds read low 1.01 | locus YDR388W, active compounds read low 0.989 | locus YDR392W, strain spt3, active compounds read low 0.86 | locus YDR502C, strain sam2, active compounds read low 0.988 | locus YEL003W, strain gim4, active compounds read low 0.996 | locus YEL037C, strain rad23, active compounds read low 1.02 | locus YEL061C, strain CIN8 (second series), active compounds read low 1.03 | locus YEL061C, strain CIN8, active compounds read low 0.981 | locus YER015W, strain faa2, active compounds read low 1.02 | locus YER016W, strain bim1, active compounds read low 1.03 | locus YER110C, active compounds read low 0.988 | locus YER111C, strain swi4, active compounds read low 1.03 | locus YER155C, strain BEM2 (second series), active compounds read low 0.911 | locus YER155C, strain BEM2, active compounds read low 1 | locus YER167W, strain BCK2, active compounds read low 0.984 | locus YFR010W, strain ubp6, active compounds read low 1.01 | locus YGL078C, strain dbp3, active compounds read low 0.997 | locus YGL086W, strain mad1, active compounds read low 0.98 | locus YGL167C, strain pmr1, active compounds read low 1.01 | locus YGL173C, strain kem1, active compounds read low 1 | locus YGL227W, strain vid30, active compounds read low 1.04 | locus YGL240W, strain doc1, active compounds read low 1 | locus YGL248W, strain PDE1, active compounds read low 0.971 | locus YGL253W, strain hxk2, active compounds read low 1.01 | locus YGR135W, strain pre9, active compounds read low 1.01 | locus YGR229C, strain SMI1, active compounds read low 1.02 | locus YGR252W, strain gcn5, active compounds read low 1.01 | locus YHR013C, strain ard1, active compounds read low 0.996 | locus YHR027C, strain rpn1, active compounds read low 1.02 | locus YHR030C, strain SLT2, active compounds read low 0.998 and 0.992 | locus YHR079C, strain IRE1 (second series), active compounds read low 0.997 | locus YHR079C, strain IRE1, active compounds read low 0.992 | locus YHR094C, strain hxt1, active compounds read low 0.995 | locus YHR129C, strain ARP1, active compounds read low 0.999 | locus YHR142W, strain chs7, active compounds read low 0.992 | locus YHR200W, strain rpn10, active compounds read low 0.99 | locus YIL066C, strain RNR3, active compounds read low 0.966 | locus YIL073C, strain SPO22, active compounds read low 1.07 | locus YIL125W, strain kgd1, active compounds read low 0.984 | locus YIR030C, strain dcg1, active compounds read low 0.994 | locus YJL092W, strain hpr5, active compounds read low 1.01 | locus YJL095W, strain BCK1 (second series), active compounds read low 1.02 | locus YJL095W, strain BCK1, active compounds read low 0.969 and 0.972 | locus YJL115W, strain asf1, active compounds read low 1.02 | locus YJL129C, strain trk1, active compounds read low 1 | locus YJL134W, strain LCB3, active compounds read low 0.988 | locus YJL154C, strain vps35, active compounds read low 1.02 | locus YJL164C, strain tpk1, active compounds read low 0.986 | locus YJL166W, strain qcr8, active compounds read low 1 | locus YJL168C, strain set2, active compounds read low 0.989 | locus YJL187C, strain SWE1 (second series), active compounds read low 0.964 | locus YJL187C, strain SWE1, active compounds read low 1
